# Compound activity deposited in PubChem BioAssay by Broad Institute.
# Compounds with a hit are over-represented: about 2.1% of the library has one in this group of screens.
# SIRT5 block: SIRT5 desuccinylase inhibitors, primary screen, biochemical, fluorescence imaging, single point, set 5 | Purified SirT5, succinyl-peptide AMC, trypsin-coupled fluorescence | NAD-dependent protein deacylase sirtuin-5, mitochondrial (Homo sapiens), Q9NXA8 | actives 1.1% (n = 330,000) | inhibition, % at 15 µM; in the data active = inhibition above about 15%
# Target sequence (Q9NXA8 whole entry, looked up): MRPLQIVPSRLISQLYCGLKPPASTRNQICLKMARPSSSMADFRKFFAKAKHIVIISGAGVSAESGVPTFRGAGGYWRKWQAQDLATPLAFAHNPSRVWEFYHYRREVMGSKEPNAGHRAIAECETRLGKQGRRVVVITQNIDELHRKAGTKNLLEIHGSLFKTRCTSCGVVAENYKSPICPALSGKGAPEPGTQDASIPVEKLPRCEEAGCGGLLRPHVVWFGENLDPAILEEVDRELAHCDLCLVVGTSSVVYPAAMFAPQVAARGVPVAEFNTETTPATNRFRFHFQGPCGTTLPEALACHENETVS
# NSD2 inh: NSD2 histone methyltransferase inhibitors, primary screen, biochemical, AlphaScreen, single concentration, set 2. NSD2 peptide methylation, 120 min. inhibition, % at 12.5 µM. actives 0.54% (n = 310,000). AID 743445, 2014; in the data active = inhibition above about 50%
# PfHsp90 set2: growth inhibition of PfHsp90-expressing yeast, primary screen, antimalarial PfHsp90 inhibitor project, S. cerevisiae, BacTiter-Glo luminescence, single point, set 2; BacTiter-Glo ATP, 48 h; yeast lacking PDR1 and PDR3 efflux regulators; inhibition, % at 9.4 µM; actives 0.32% (n = 310,000);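 active = every replicate shows inhibition above about 80%, whatever the replicate mean, limit read from the data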
# Casp6 inh: human caspase-6 inhibitors, primary screen, biochemical, VEID-R110 fluorescence, single point, set 2; AID 686996, 2013; P55212; purified caspase-6, Z-VEID-R110 cleavage fluorescence; inhibition, % at 12.5 µM; actives 0.53% (n = 350,000);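 active = mean inhibition across replicates at least about 35%, with every replicate also reaching that limit, limit read from the data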
# Target sequence (P55212 24-179 limits assumed): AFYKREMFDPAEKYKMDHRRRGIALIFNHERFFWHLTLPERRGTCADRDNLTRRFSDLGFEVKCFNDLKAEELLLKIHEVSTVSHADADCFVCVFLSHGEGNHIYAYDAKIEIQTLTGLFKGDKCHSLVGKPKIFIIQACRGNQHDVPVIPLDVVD
# Target sequence (P55212 194-293 limits assumed): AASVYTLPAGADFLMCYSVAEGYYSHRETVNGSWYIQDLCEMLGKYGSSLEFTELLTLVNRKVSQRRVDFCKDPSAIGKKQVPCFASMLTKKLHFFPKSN
# ARNT-TACC3 inh: disruptors of ARNT/TACC3 protein interaction, primary screen, biochemical, AlphaScreen, single concentration; Transforming acidic coiled-coil-containing protein 3 (Homo sapiens), Q9Y6A5; AlphaScreen His-ARNT PAS-B/GST-TACC3 binding, luminescence; TACC3 fragment carries E629A point mutation; inhibition, % at 9.99 µM; actives 0.66% (n = 390,000); AID 623870, 2012;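 active = mean inhibition of replicates at least 50% and at least half of replicates each reaching 50%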
# ARNT Alpha ctr-1: AlphaScreen signal interference compounds, dose response, artefact control for ARNT-TACC3 interaction inhibitor project, biochemical, luminescence, cherry-pick | shares compounds with ARNT-TACC3 inh | His-ARNT PASB-GST AlphaScreen artifact counter-screen | AC50, µM (series often up to 68 µM) | actives 50% (n = 1,200);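 active = every separate test run was called active for a drop in luminescence, with AC50 within twice the top valid dose, actives reach about 71 µM in these data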
# ARNT Alpha ctr-2: AlphaScreen signal interference by compounds, dose response, artefact control for ARNT/TACC3 disruptor project, biochemical, dual-tagged ARNT, dry powder; shares compounds with ARNT-TACC3 inh; Dual-tagged His-ARNT PASB-GST AlphaScreen artifact counter-screen; AC50, µM; actives 70% (n = 45); AID 720564, 2013;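 active = luminescence drop, with half-maximal potency fitted within twice the sample's top valid dose, cut at about 70 µM in these data; inactive = the rest, including signal moving the wrong way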
# Hits are given with their value; n = inactive; x = no result shown; + = active, no number.
SMILES,SIRT5 block,NSD2 inh,PfHsp90 set2,Casp6 inh,ARNT-TACC3 inh,ARNT Alpha ctr-1,others
COC(=O)C1=CN(c2ccc(F)cc2)C=C(C(=O)OC)C1c1ccc([N+](=O)[O-])cc1,n,n,n,n,n,x,
COc1ccc(/C(C)=N\NC(=O)CSc2nnc(C)s2)cc1,x,n,n,x,38.6,n,
C[C@@H]1CN([C@H](C)CO)C(=O)c2cc(NC(=O)Nc3ccc(C(F)(F)F)cc3)ccc2O[C@@H](C)CCCCO[C@H]1CN(C)Cc1ccc2c(c1)OCO2,n,x,x,n,68,53µM,
OCCCn1c(C2CCCN2c2nc(-c3ccc(F)cc3)cs2)nc2cc(C(F)(F)F)ccc21 (stereo unspecified),x,x,x,x,n,x,
C[C@@H]1CCCCO[C@H](CN(C)Cc2ccncc2)[C@H](C)CN([C@H](C)CO)C(=O)c2cc(NC(=O)C3CCCCC3)ccc2O1,n,x,x,n,62,n,
Cc1noc(C)c1NC(=O)Nc1ccc2c(c1)C(=O)N([C@H](C)CO)C[C@H](C)[C@H](CN(C)C(=O)c1ccccc1)OCCCC[C@@H](C)O2,n,x,x,n,n,x,
O=C(CNCc1ccccn1)Nc1ccc([N+](=O)[O-])cc1C(=O)Nc1ccccc1F,n,n,n,n,61.9,28.2µM,
O=S(=O)(c1ccccc1)c1nc(-c2ccco2)oc1NCc1ccccc1,x,n,x,x,n,x,
Cc1noc(C)c1NC(=O)N(C)C[C@@H]1Oc2ccc(N(C)C)cc2CC(=O)N([C@@H](C)CO)C[C@@H]1C,n,x,x,n,n,x,
O=C(C1CC1)N1CC2(C1)[C@H](c1ccccc1)[C@H](CO)N2C(=O)CC1CC1,n,x,x,n,x,x,
Cc1cccc(NC(=O)c2cc(-c3ccccc3)on2)n1,x,x,x,x,x,n,
CCOC(=O)N1CCN(S(=O)(=O)c2ccc(C(=O)Nc3nnc(C4CC4)o3)cc2)CC1,x,n,n,x,61.2,n,
O=C(NCCc1cccs1)C1CC(c2ccccc2F)=NO1 (stereo unspecified),x,x,n,x,n,x,
Cc1nnc(NC(=O)CSc2nnc(CNC(=O)c3ccc(F)cc3)o2)s1,n,n,n,n,46.5,n,
CC(C)c1ccc2c(c1)[C@H]1OCC[C@H]1[C@@H](c1cccs1)N2,x,n,n,x,n,x,
OCC1CCN(c2nc(-c3ccccn3)nnc2-c2ccccc2)CC1,x,x,x,x,x,2.84µM,
C[C@@H]1CCCCO[C@@H](CN(C)C(=O)Cc2ccccc2)[C@@H](C)CN([C@@H](C)CO)C(=O)c2cc(NS(=O)(=O)c3ccc(F)cc3)ccc2O1,x,x,x,x,n,x,
CCC(=O)Nc1ccc2c(c1)C(=O)N(C)C[C@H](OC)[C@@H](C)CN(C(=O)C1CCC1)[C@@H](C)CO2,n,x,x,n,n,x,
O=C(C[C@@H]1CC[C@@H]2NC[C@H](O)COC[C@H]2O1)NCc1ccc(Oc2ccccc2)cc1,n,x,x,n,n,x,
CCCNC(=O)N1[C@H](CO)[C@H](c2ccccc2)[C@H]1CNC(C)=O,n,x,x,n,n,x,
COc1ccc(-c2cnc3c(c2)C(=O)N([C@H](C)CO)C[C@H](C)[C@H](CN(C)Cc2cccnc2)O3)cc1,n,x,x,n,104,n,
Cc1ccc(C)c(-n2c(SCC(N)=O)nnc2-c2ccccn2)c1,x,n,n,x,57.2,n,
CN1CCN(c2cc(-c3cc(O)c4ncccc4c3)ccn2)CC1,x,x,x,x,69.1,10.9µM,
C[C@@H]1CN([C@@H](C)CO)C(=O)c2cc(NC(=O)Cc3ccccc3)ccc2O[C@H]1CN(C)S(=O)(=O)c1cccs1,n,x,x,n,x,x,
Cc1ccc(/C=N/NC(=S)N2CCOCC2)cc1,x,n,n,x,45.4,n,
SMILES,SIRT5 block,NSD2 inh,PfHsp90 set2,Casp6 inh,ARNT-TACC3 inh,ARNT Alpha ctr-1,others
COc1ccc(NC(=O)C2CCC(N3C(=O)C4C5C=CC(C5)C4C3=O)CC2)cc1 (stereo unspecified),x,n,n,x,x,x,
C[C@H]1CN([C@@H](C)CO)C(=O)c2cc(C#Cc3ccccn3)cnc2O[C@@H]1CN(C)Cc1ccccc1,n,x,x,n,+,n,
C/C(=N\NC(=O)c1ccncc1)C12CC3CC(CC(C3)C1)C2,x,x,n,x,50.9,n,
CC(Oc1ccc(F)cc1)C(=O)Nc1nc(-c2ccccn2)cs1 (stereo unspecified),n,n,n,n,63.3,65.9µM,
O=C(C[C@H]1C=C[C@H](NC(=O)c2ccncc2)[C@H](CO)O1)NCCc1ccncc1,n,x,x,n,n,x,
C/C=C/c1ccc([C@H]2[C@@H](CO)N(Cc3ccccn3)[C@H]2CNC(C)=O)cc1,n,x,x,n,29.9,n,
O=C(Nc1nc(-c2ccncc2)cs1)c1ccco1,x,n,n,x,n,x,ARNT Alpha ctr-2=n
Cc1cc(C(=O)Nc2cccc3c2O[C@H](CN(C)Cc2ccc(Cl)c(Cl)c2)[C@@H](C)CN([C@H](C)CO)C3=O)n(C)n1,n,x,x,n,n,x,
COc1ccccc1-c1ccc2n(c1=O)C[C@H]1[C@H](CO)[C@@H](C(=O)N3CCCCC3)N(C)[C@@H]21,n,x,x,n,n,x,
COC(=O)Cc1cc(=O)n(-c2nc3ccccc3[nH]2)[nH]1,n,n,x,44.1,61.9,60.2µM,ARNT Alpha ctr-2=37.8
O=C(N/N=C/c1c(Cl)nc2ccccn2c1=O)c1cccnc1,n,n,n,n,57,n,
CCCNC(=O)C[C@H]1CC[C@H]2[C@H](COc3ccc(NC(=O)NC(C)C)cc3C(=O)N2C)O1,n,x,x,n,n,x,
Cc1[nH]ccc(=O)c1OCc1ccccc1,x,x,n,x,n,x,
O=C(c1cc(-c2ccccc2)on1)N1CCC(N2CCOCC2)CC1,x,x,x,x,x,n,
O=C(Nc1cccc(F)c1)N1CC(=O)N2[C@@H](CO)[C@@H](c3ccc(C#CCC4CCCC4)cc3)[C@@H]2C1,n,x,x,n,x,x,
CC(C)CC#Cc1ccc2c(c1)O[C@H](CN(C)C(=O)NC1CCCC1)[C@H](C)CN([C@@H](C)CO)S2(=O)=O,n,x,x,n,n,x,
O=C(O)C1C2C=CC(C2)C1C(=O)NCCCn1ccnc1 (stereo unspecified),x,n,x,x,53.8,n,
COCC(=O)N(C)C[C@H]1Oc2ncc(-c3ccc(C#N)cc3)cc2C(=O)N([C@@H](C)CO)C[C@H]1C,n,x,x,n,n,x,
CO[C@@H]1CN(C)C(=O)c2cc(NS(=O)(=O)c3ccccc3)ccc2OC[C@@H](C)N(C(=O)NC(C)C)C[C@H]1C,n,x,x,n,n,x,
c1ccc(Nc2nc(-c3ccncc3)cs2)cc1,x,n,n,x,n,x,
CN1CCN(C(=O)c2cccc(-c3cc(O)c4ncccc4c3)c2)CC1,x,x,n,x,74.6,17µM,
Cn1c(NC(=O)c2cc(-c3ccccc3)on2)nc2ccccc21,x,x,x,x,x,n,
COc1ccc(-c2cnc3c(c2)C(=O)N([C@@H](C)CO)C[C@@H](C)[C@@H](CN(C)Cc2cccnc2)O3)cc1,n,x,x,n,85,n,
